The nature of test [1]: Cy5 fluorescence interference with SSB-bound oligo, artefact control for HCV NS3 helicase inhibitor project, biochemical, NIH Clinical Collection, E. coli SSB (AID 743268).
Test [2] deals with Hepatitis C virus NS3 helicase. As to the kind of experiment: HCV NS3 helicase inhibitors, primary screen, biochemical, fluorescence polarization, NIH Clinical Collection (AID 743270). The following applies: NS3 helicase binding to Cy5-dT15 DNA, stronger effect = higher value, concentration not given here.
The target of test [3] is Single-stranded DNA-binding protein (Escherichia coli (strain K12)) (UniProt P0AGE0). As to the kind of experiment: E. coli SSB displacement from DNA, counter-screen for HCV NS3 helicase inhibitor project, biochemical, fluorescence polarization, NIH Clinical Collection (AID 743271; in the data active means inhibition above about 28%). The following applies: stronger effect = higher value, concentration not given here.
Test [4] in a line: fluorescence interference in NS3h assay format, artefact control for HCV NS3 helicase inhibitor project, biochemical, NIH Clinical Collection (AID 743272).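 Further: HCV NS3 helicase with a Cy5 labelled single stranded DNA probe.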 Conditions: fluorescence interference counterscreen, stronger effect = lower value.
Test [5] concerns Neuropilin-2 / VEGF-C interaction (human). As to the kind of experiment: inhibitors of NRP2–VEGF-C binding, biochemical, microplate binding format, z-score (AID 743281). Conditions: microplate NRP2/VEGF-C binding assay; stronger effect = lower value.
Test [6] in a line: stimulators of nuclear beta-catenin in C2C12, primary screen, imaging, WNT3A-conditioned medium, mouse C2C12, NPC library (AID 1117326; in the data active means nuclear beta-catenin stimulation mostly above about 4.2%, no sharp cut-off; inactive means mostly below about 10%). Conditions: stronger effect = higher value.
Test [7] can be described thus: stimulators of insulin release from INS-1E, primary screen, cell-based, 5 mM glucose, NPC library (AID 1117329;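 active means compound raises insulin release from rat beta cells at 5 mM glucose, no numeric limit stated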). Conditions: rat INS-1E insulin secretion, at 10 µM, stronger effect = higher value.
Test [8] can be described thus: growth inhibition of GSK3B-pretreated HCT116 cells – cell-based, CellTiter-Glo, 0.2 to 20 µM (AID 1117336;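 active means compounds lowering colon cancer cell viability after pretreatment blocking the GSK3B kinase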). The following applies: HCT116 viability after GSK3B inhibitor, at 20 µM, stronger effect = higher value.
A short description of test [9]: inhibition of endothelial tube formation, primary screen, imaging, VEGF stimulated, CD31 staining, tube area, NPC library (AID 1117340;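 active means compound that reduces growth-factor-driven endothelial tube area in a mixed cell culture, no cutoff stated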). Conditions: VEGF-stimulated ADSC/ECFC co-culture, at 10 µM, stronger effect = higher value.
A short description of test [10]: glucagon-like peptide 1 release enhancers, primary assay, NCI-H716 cell line, NPC library (AID 1117341;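 active means compound raises GLP1 secretion from the human gut endocrine cells, with no numeric limit stated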). The following applies: NCI-H716 cells, at 10 µM, stronger effect = higher value.
Test [11] is described as follows: HCT116 colon cancer cell growth inhibition, primary screen, CellTiter-Glo luminescence, NPC library (AID 1117342;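 active means compounds that lower survival of HCT116 colon cancer cells in the luminescence readout, no numeric limit stated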). Conditions: at 20 µM (top of the series).
The nature of test [12]: CellTiter-Glo luminescent readout of SW480 viability loss, NPC library primary (AID 1117343;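 active means compounds that lower viability of the colon cancer cells in the luminescence readout, with no numeric limit stated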). The following applies: CellTiter-Glo luminescence; at 20 µM (top of the series).
A short description of test [13]: decreased DLD-1 cellular survival, CellTiter-Glo luminescent readout, NPC compound collection, primary HTS (AID 1117346;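 active means compounds that lower survival of DLD-1 colon cancer cells in the luminescence readout, no cutoff given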). The following applies: DLD-1 viability, CellTiter-Glo luminescence; at 20 µM (top of the series).
Test [14] is described as follows: liver-stage malaria parasite growth inhibition, primary screen, cell-based, HepG2, luciferase luminescence, HepG2 viability (AID 624349; in the data active means parasite load remaining mostly below about 12%, no sharp cut-off; inactive means mostly above about 10%;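 further: 100% = mean of DMSO negative control wells on the same plate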). The following applies: P. berghei liver stage in HepG2, luciferase luminescence, concentration not given here; parasite load remaining: stronger effect = lower value; viability: measured here: HepG2 viability without parasites.
Test [15] relates to Hepatitis C virus NS3 helicase. As to the kind of experiment: HCV NS3 helicase inhibitors, primary screen, biochemical, fluorescence polarization, LOPAC1280 library (AID 687035; in the data active means inhibition above about 37%). Conditions: Purified HCV NS3 helicase, Cy5-dT15 ssDNA binding fluorescence polarization; stronger effect = higher value; concentration not given here.
Test [16] can be described thus: Cy5 fluorescence quenching or enhancement artefacts, artefact control for HCV NS3 helicase inhibitor project, biochemical, LOPAC1280 (AID 687037). The following applies: Cy5-DNA-NS3h complex fluorescence interference counterscreen.

Molecules are shown by their SMILES. Values joined by “and” are separate entries in the source; they are usually repeats but may differ in a detail not shown here. Equal values may be shown once. Active and inactive are the calls of the source. Unless noted, how the calls were made is not given here.

`COc1ccc2nc(S(=O)Cc3ncc(C)c(OC)c3C)[nH]c2c1` (centres undefined): the fluorescence ratio in test [1] is 1.02 (inactive); in test [4] it was 0.98 (inactive). Moreover, the inhibition was -1.97% (inactive) in test [2] and -3.54% (inactive) in [3]. For the same molecule, the z-score in test [5] is -0.241 (inactive). For the same molecule, the nuclear beta-catenin stimulation was 8.5% (inactive) in [6] (at 10 µM) and 4.5% in [6] (stimulation, at 2 µM). For the same molecule, in [7], the insulin secretion stimulation is 0.4% (inactive). Also, the viability decrease in test [8] is 13.3% (inactive). Moreover, the tube area decrease in [9] is 29.3% (inactive). Besides, in test [10], the GLP1 secretion stimulation is 1.7% (inactive). Besides, the inhibition of viability in test [11] was -0.23% (inactive). Further, the viability decrease (inhibition) was -451% (inactive) in test [12] and -12.7% (inactive) in test [13].

Regarding `COC(=O)CCc1ccc(OCC(O)CNC(C)C)cc1` (centres undefined), the parasite load remaining in test [14] was 82.9% (inactive) and 30.6% (inactive). Also, the viability in test [14] was 72.2% and 73%. The results for the fluorescence ratio in test [1] and in [4] were 1.05 (inactive) and 1.01 (inactive), respectively. Also, the inhibition in test [2] is -1.98% (inactive); in test [3], -5.49% (inactive). In test [5], the z-score is 0.0866 (inactive). Also, the nuclear beta-catenin stimulation in test [6] (at 10 µM) is -2% (inactive); in test [6] (stimulation, at 2 µM), 0.1%. For the same molecule, in test [7], the insulin secretion stimulation is 6.9% (inactive). In addition, the viability decrease in test [8] is -7.2% (inactive). Further, the tube area decrease in [9] is -8.1% (inactive). The GLP1 secretion stimulation in test [10] is -0.5% (inactive). The inhibition of viability in test [11] was 18.6% (inactive). For the same molecule, the values for the viability decrease (inhibition) in [12] and in [13] were 39.7% (inactive) and 16.8% (inactive), respectively.

As to `O=C1CC2(CCCC2)CC(=O)N1CCCCN1CCN(c2ncccn2)CC1`, the values for the inhibition in test [15], in [2] and in test [3] were 0% (inactive), -6.82% (inactive) and 1.05% (inactive), respectively. Also, the fluorescence ratio (interference) in test [16] was 1 (inactive). Besides, in test [4], the fluorescence ratio is 1.03 (inactive). Moreover, the nuclear beta-catenin stimulation in [6] (at 10 µM) is 0.7% (inactive); in test [6] (stimulation, at 2 µM), 2.6%. In addition, in test [7], the insulin secretion stimulation is -0.8% (inactive). Besides, the viability decrease in test [8] is 20.1% (inactive). For the same molecule, the tube area decrease in [9] is -1.5% (inactive). Further, in [10], the GLP1 secretion stimulation is 1.7% (inactive). The inhibition of viability in [11] was 39.4% (inactive). Moreover, the figures for the viability decrease (inhibition) in test [12] and in test [13] were 20.4% (inactive) and 1.7% (inactive), respectively.

As for `Cc1ccc(NC(=O)c2ccc(CN3CCN(C)CC3)cc2)cc1Nc1nccc(-c2cccnc2)n1`, the parasite load remaining in test [14] is 17.1% (inactive) and 60.3% (inactive). Moreover, the viability in test [14] was 65.9% and 227%. Moreover, the z-score in [5] was -0.734 (inactive). The nuclear beta-catenin stimulation in test [6] (at 10 µM) is 7.1% (inactive); in test [6] (stimulation, at 2 µM), -0.1%. For the same molecule, the insulin secretion stimulation in [7] is -3.1% (inactive). Besides, the viability decrease in test [8] was 94.3% (active). Besides, the tube area decrease in [9] was -31% (inactive). Further, the GLP1 secretion stimulation in test [10] was 13.7% (inactive). Besides, the inhibition of viability in [11] was 98% (active). The viability decrease (inhibition) was 97.6% (active) in test [12] and 88.8% (active) in [13].

Take `CCOC(=O)C1=C(C)NC(C)=C(C(=O)OC)C1c1cccc(Cl)c1Cl` (centres undefined): the inhibition in [15] was -1% (inactive). Also, the fluorescence ratio (interference) in test [16] is 1 (inactive). Moreover, the nuclear beta-catenin stimulation in [6] (at 10 µM) is 35.8% (inactive); in [6] (stimulation, at 2 µM) it was 7.4%. The insulin secretion stimulation in [7] is 3.1% (inactive). Also, the viability decrease in test [8] was 113% (active). Moreover, the tube area decrease in test [9] was 58.1% (active). For the same molecule, the GLP1 secretion stimulation in test [10] was 5.3% (inactive). In addition, the inhibition of viability in test [11] is 110% (active). For the same molecule, the viability decrease (inhibition) in test [12] is 139% (active); in test [13], 95.6% (active).

`CC(C)NCC(O)COc1ccc(COCCOC(C)C)cc1` (centres undefined): the inhibition in test [15] was 2% (inactive); in test [2] it was 1.19% (inactive); in test [3], -0.1% (inactive). In addition, the fluorescence ratio (interference) in [16] was 1 (inactive). The results for the fluorescence ratio in test [1] and in test [4] were 1.04 (inactive) and 0.94 (inactive), respectively. Also, in [5], the z-score was -0.164 (inactive). Besides, the nuclear beta-catenin stimulation was 0.8% (inactive) in test [6] (at 10 µM) and 1.2% in [6] (stimulation, at 2 µM). Further, in test [7], the insulin secretion stimulation was 1.2% (inactive). Further, in [8], the viability decrease was 6.2% (inactive). The tube area decrease in [9] was -2.7% (inactive). In addition, the GLP1 secretion stimulation in test [10] was -1.1% (inactive). Moreover, the inhibition of viability in [11] is -3.93% (inactive). For the same molecule, the figures for the viability decrease (inhibition) in test [12] and in test [13] were 0% (inactive) and -4.5% (inactive), respectively.

In the case of `O=C(CCNNC(=O)c1ccncc1)NCc1ccccc1`, the inhibition in test [15] was -4% (inactive); in [2] it was 0.66% (inactive); in [3], -1.97% (inactive). Besides, the fluorescence ratio (interference) in test [16] was 1 (inactive). The fluorescence ratio in [1] was 1.01 (inactive); in test [4] it was 0.97 (inactive). Besides, the z-score in test [5] was -0.136 (inactive). The nuclear beta-catenin stimulation in [6] (at 10 µM) is -1% (inactive); in test [6] (stimulation, at 2 µM) it was 0.1%. For the same molecule, the insulin secretion stimulation in test [7] is -2.7% (inactive). Further, the viability decrease in test [8] is 29.1% (inactive). For the same molecule, the tube area decrease in test [9] was -20.5% (inactive). In [10], the GLP1 secretion stimulation was 0.6% (inactive). Further, the inhibition of viability in test [11] is -8.3% (inactive). In addition, the viability decrease (inhibition) is 81.2% (active) in test [12] and 31.8% (inactive) in [13].

The values above are taken from PubChem BioAssay.
